Assay results as given in the supplement of paper PMC3414501.
Counter-ions that a name gives are not always drawn.

What was measured:
[1] = test system: S. cerevisiae SK1 pCDA2-eGFP (USY613), sporulating; assay: CDA2-GFP sporulation assay sensitivity score (z-score vs DMSO controls); higher = stronger inhibition of sporulation, active = hit call of the paper;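 also: active if sensitivity score above 5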
[2] = test system: S. cerevisiae NKY1551 his4x/his4B, sporulating; assay: HIS4 meiotic recombination assay sensitivity score (z-score vs DMSO controls); higher = stronger inhibition of sporulation/recombination, active = hit call of the paper;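 also: active if sensitivity score above 5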
[3] = test system: S. cerevisiae AD1-9 (efflux-pump deficient), vegetative growth in YPD; assay: growth sensitivity score (doubling time z-score vs DMSO controls); higher = slower growth, strongly negative scores also mark growth inhibition (complete suppression), active = hit call of the paper
Outline: (§1)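 Saccharomyces cerevisiae strains BY4741 and AD1-9 were seeded in rich medium in microtiter plates at an OD600 of 0.065. Compounds were added at a 1:100 dilution of DMSO stock. Optical density was read every 15 min for 24 hours on a Tecan GENios reader. Average doubling time was the time taken to reach a set generation point divided by generation number, and the growth sensitivity score was (compound mean − DMSO-control mean)/DMSO-control SD, using eight DMSO controls per experiment.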

[4] = test system: S. cerevisiae BY4741 (wild-type), vegetative growth in YPD; assay: as above
Outline: as §1

| Compound | CDA2-GFP sporulation assay sensitivity score [1] | HIS4 meiotic recombination assay sensitivity score [2] | growth sensitivity score [3] | growth sensitivity score [4] |
| --- | --- | --- | --- | --- |
| C[C@H]1C[C@H]2[C@@H]3CCC4=CC(=O)C=C[C@]4(C)[C@@]3(Cl)[C@@H](O)C[C@]2(C)[C@@]1(O)C(=O)CO [Beclomethasone] (stock concentration (mM, diluted 1:100): 10) | 1.56 (inactive) | -3.46 (inactive) | 2.68 (active) | 0.52 (inactive) |
| CCCCCNC(=N)N/N=C/c1c[nH]c2ccc(OC)cc12 [Tegaserod maleate] (stock concentration (mM, diluted 1:100): 7.2) | -3.28 (inactive) | -0.84 (inactive) |  |  |
| OC[C@H]1O[C@@H](Oc2cc(O)cc(/C=C/c3ccc(O)cc3)c2)[C@H](O)[C@@H](O)[C@@H]1O [Piceid] (stock concentration (mM, diluted 1:100): 10) | 0.56 (inactive) | -1.14 (inactive) | 0.32 (inactive) | -0.24 (inactive) |
| CN[C@H]1CC[C@@H](c2ccc(Cl)c(Cl)c2)c2ccccc21 [Sertraline] (stock concentration (mM, diluted 1:100): 9) | -0.26 (inactive) | -0.61 (inactive) |  |  |
| COc1cc2nc(N3CCN(C(=O)C4CCCO4)CC3)nc(N)c2cc1OC (centres undefined) [Terazosin] (stock concentration (mM, diluted 1:100): 9.5) | 3.45 (inactive) | 0.92 (inactive) | -0.95 (inactive) | -0.03 (inactive) |
| CNCC[C@@H](Oc1ccccc1C)c1ccccc1 [Atomexetine hydrochloride] (stock concentration (mM, diluted 1:100): 8.7) | 0.57 (inactive) | 10.1 (active) | 5.57 (active) | 0.06 (inactive) |
| CC(C)NCC(O)c1ccc(NS(C)(=O)=O)cc1 (centres undefined) [Sotalol hydrochloride] (stock concentration (mM, diluted 1:100): 8.8) | -0.03 (inactive) | -0.43 (inactive) | -0.51 (inactive) | -1.04 (inactive) |
| CN1CCN(CCCN2c3ccccc3Sc3ccc(C(F)(F)F)cc32)CC1 [Trifluoperazine dihydrochloride] (stock concentration (mM, diluted 1:100): 10) | -0.39 (inactive) | -2.62 (inactive) |  |  |
| O=c1c(-c2ccccc2)c1-c1ccccc1 [Diphenylcyclopropenone] (stock concentration (mM, diluted 1:100): 10) | 0.85 (inactive) | -0.87 (inactive) | 110 (active) | 39.9 (active) |
| COc1cc(OC)c(C(=O)CCCN2CCCC2)c(OC)c1 [Buflomedil hydrochloride] (stock concentration (mM, diluted 1:100): 8.9) | -0.24 (inactive) | -1.08 (inactive) | 0.38 (inactive) | 2.01 (active) |
| CC(=O)CCCCn1c(=O)c2c(ncn2C)n(C)c1=O [Pentoxifylline] (stock concentration (mM, diluted 1:100): 10) | 0.09 (inactive) | -0.42 (inactive) | -1.09 (inactive) | -0.51 (inactive) |
| CC(C)(C)NC(=O)[C@@H]1CN(Cc2cccnc2)CCN1C[C@@H](O)C[C@@H](Cc1ccccc1)C(=O)N[C@H]1c2ccccc2C[C@H]1O [Indinavir sulphate] (stock concentration (mM, diluted 1:100): 8.6) | -1.29 (inactive) | -1.36 (inactive) | -2.58 | 0 (inactive) |
| O=C1N[C@H](C(=O)O)CS1 [Procysteine] (stock concentration (mM, diluted 1:100): 10) | 0.97 (inactive) | -0.93 (inactive) | -2.4 | -0.31 (inactive) |
| Cc1ncc([N+](=O)[O-])n1CCO [Metronidazole] (stock concentration (mM, diluted 1:100): 10) | 0.28 (inactive) | 0.15 (inactive) | -0.99 (inactive) | -0.2 (inactive) |
| C[C@H](CCC(=O)O)[C@H]1CC[C@H]2[C@@H]3C(=O)C[C@@H]4CC(=O)CC[C@]4(C)[C@H]3CC(=O)[C@]12C [Dehydrocholic acid] (stock concentration (mM, diluted 1:100): 10) | 0.09 (inactive) | -0.93 (inactive) | -1.13 (inactive) | -0.69 (inactive) |
| C[C@H](N[C@@H](CCc1ccccc1)C(=O)O)C(=O)N1CCC[C@H]1C(=O)O [Enalaprilat] (stock concentration (mM, diluted 1:100): 10) | 1.04 (inactive) | -0.11 (inactive) | -0.82 (inactive) | 0.34 (inactive) |
| O=C(O[C@H]1[C@H](Oc2ccccc2COC(=O)C2(O)C=CCCC2=O)O[C@H](CO)[C@@H](O)[C@@H]1O)c1ccccc1 (some centres undefined) [Tremulacin] (stock concentration (mM, diluted 1:100): 10) | 3.04 (inactive) | -1.23 (inactive) | -1.16 (inactive) | -0.72 (inactive) |

| Compound | CDA2-GFP sporulation assay sensitivity score [1] | HIS4 meiotic recombination assay sensitivity score [2] | growth sensitivity score [3] | growth sensitivity score [4] |
| --- | --- | --- | --- | --- |
| O=C(CCNNC(=O)c1ccncc1)NCc1ccccc1 [Nialamide] (stock concentration (mM, diluted 1:100): 10) | 1.74 (inactive) | -1.89 (inactive) | -0.06 (inactive) | 0.19 (inactive) |
| CN(C)CCC[C@@]1(c2ccc(F)cc2)OCc2cc(C#N)ccc21 [Escitalopram oxalate] (stock concentration (mM, diluted 1:100): 7.9) | 0.99 (inactive) | 6.6 (active) | -1.47 (inactive) | 0.93 (inactive) |
| CCCCC[C@H](O)/C=C/[C@H]1[C@H](O)CC(=O)[C@@H]1CCCCCCC(=O)O [Prostaglandin E1] (stock concentration (mM, diluted 1:100): 10) | 6.45 (inactive) | 1.5 (inactive) | 0.11 (inactive) | -0.67 (inactive) |
| CC(C(O)c1ccc(O)cc1)N1CCC(Cc2ccccc2)CC1 (centres undefined) [Ifenprodil] (stock concentration (mM, diluted 1:100): 9.2) | 16.1 (active) | 4.63 (inactive) | 44.9 (active) | 3.06 (active) |
| CN1CCCCC1CCN1c2ccccc2Sc2ccc([S+](C)[O-])cc21 (centres undefined) [Mesoridazine] (stock concentration (mM, diluted 1:100): 10) | -0.29 (inactive) | -1.59 (inactive) | 278 (active) | 66 (active) |
| Cc1ccsc1C(=CCCN1CCC[C@@H](C(=O)O)C1)c1sccc1C [Tiagabine hydrochloride] (stock concentration (mM, diluted 1:100): 9.1) | 2.44 (inactive) | 5.07 (active) | 0.07 (inactive) | 0.29 (inactive) |
| CC(C)(C)NC(=O)[C@@H]1C[C@@H]2CCCC[C@@H]2CN1C[C@@H](O)[C@H](Cc1ccccc1)NC(=O)[C@H](CC(N)=O)NC(=O)c1ccc2ccccc2n1 [Saquinavir mesylate] (stock concentration (mM, diluted 1:100): 8.8) | -0.34 (inactive) | -1.67 (inactive) | -2.2 | 2.5 (active) |
| CC(c1cc2ccccc2s1)N(O)C(N)=O (centres undefined) [Zileuton] (stock concentration (mM, diluted 1:100): 10) | -0.22 (inactive) | -2.31 (inactive) | 0.45 (inactive) | -0.81 (inactive) |
| O=c1cnn([C@@H]2O[C@H](CO)[C@@H](O)[C@H]2O)c(=O)[nH]1 [6-Azauridine] (stock concentration (mM, diluted 1:100): 10) | 0.6 (inactive) | -1.27 (inactive) | 0.13 (inactive) | 0.64 (inactive) |
| O=C(O)CCNC(=O)c1ccc(/N=N/c2ccc(O)c(C(=O)O)c2)cc1 [Balsalazide] (stock concentration (mM, diluted 1:100): 10) | 1.1 (inactive) | -1.14 (inactive) | -1.86 (inactive) | -1.09 (inactive) |
| COc1ccc(C(=O)NCc2ccc(OCCN(C)C)cc2)cc1OC [Itopride hydrochloride] (stock concentration (mM, diluted 1:100): 8.2) | -0.55 (inactive) | -1.08 (inactive) | -1.3 (inactive) | -0.67 (inactive) |
| COC(=O)CCc1ccc(OCC(O)CNC(C)C)cc1 (centres undefined) [Esmolol hydrochloride] (stock concentration (mM, diluted 1:100): 9) | 0.86 (inactive) | 0.23 (inactive) | -2.29 | -0.5 (inactive) |
| OCCN1CCN(CCCN2c3ccccc3Sc3ccc(C(F)(F)F)cc32)CC1 [Fluphenazine hydrochloride] (stock concentration (mM, diluted 1:100): 10) | -0.3 (inactive) | 7.55 (active) |  |  |
| O=c1[nH]c(=O)n(C2CCCO2)cc1F (centres undefined) [Ftorafur] (stock concentration (mM, diluted 1:100): 10) | 0.02 (inactive) | 0.93 (inactive) | -0.92 (inactive) | 0.14 (inactive) |
| CC1(C)O[C@@H]2[C@@H](CO[C@@]3(COS(N)(=O)=O)OC(C)(C)O[C@@H]23)O1 [Topiramate] (stock concentration (mM, diluted 1:100): 10) | -1.32 (inactive) | 0.22 (inactive) | -0.81 (inactive) | -1.18 (inactive) |
| CC(=O)NCCCCCCNC(C)=O [Hexamethylene bisacetamide] (stock concentration (mM, diluted 1:100): 10) | 0.71 (inactive) | -0.63 (inactive) | 1.99 (inactive) | 1.69 (inactive) |
